Inconclusive results are not listed. The source made the active and inactive calls. The calls were made as follows: active = hit-call score of the fitted dose curve at least 0.9, where 1 is the maximum; inconclusive = response in the unintended direction; inactive = score below 0.9.

This assay in a line: ATG_M_32_EcoTox2: Attagene TRANS-FACTORIAL EcoTox-2 HepG2 Assay for M32 Transcription Factor (Internal Marker). Here is the method: ATG_EcoTox2 is a cell-based, multiplexed assay created by modifying the existing Attagene TRANS-FACTORIAL system to include a panel of nuclear receptors from some or all the following species: human (Homo sapiens), african clawed frog (Xenopus laevis), rainbow trout (Oncorhynchus mykiss), japanese medaka (Oryzias latipes), and zebrafish (Danio rerio). The ECOTOX2-FACTORIAL format uses HepG2, a human liver cell line, with measurements taken at 24 hours after chemical dosing in a 24-well plate. ATG_M_32_EcoTox2 is one of 29 assay components calculated in the ATG_EcoTox2 assay. It is designed to make measurements of mRNA induction, a form of inducible reporter, as detected with fluorescence intensity signals by Reverse transcription polymerase chain reaction (RT-PCR) and Capillary electrophoresis technology.The assay endpoint ATG_M_32_EcoTox2 was analyzed in the positive analysis fitting direction relative to DMSO as the negative control and baseline of activity. Using a type of inducible reporter, measures of mRNA for gain-of-signal activity can be used to understand the background control at the transcription factor-level as they relate to the gene. Furthermore, this assay endpoint can be referred to as a secondary readout, because this assay has produced multiple assay endpoints where this one serves a background control function. To generalize the intended target to other relatable targets, this assay endpoint is annotated to the background measurement intended target family, where the subfamily is internal marker.
Human liver HepG2 cells are transiently transfected with multiple reporter transcription units (MRTUs) in 6-well plates using FuGene 6 reagent (Roche; 3 ml FuGene/1 mg DNA). The MRTU constructs are regulated by a cis-regulating element (promoter). Each RTU expresses a GAL4-UAS that regulates the transcription of a nearby target reporter gene sequence. A major difference between the CIS and TRANS system is that in CIS activities of endogenous TFs are measured, whereas the TRANS assay evaluates changes in activities of exogenous, chimeric NR-Gal4 proteins. […] At the end of 24 hour incubation, total RNA was isolated using TriZol reagent (Invitrogen). The isolated RNA is then reverse-transcribed using oligo(dT) primer and Mo-MLV reverse transcriptase (Invitrogen) with DNAse I (Ambion) treatment for 30 min. The one-tenth of the produced cDNA was amplified by PCR using Taq DNA polymerase (Invitrogen) and two reporter sequence-specific primers. The PCR products were fluorescently labeled by primer extension with 6-arboxyfluorescein (6-FAM) 5'-labeled reporter sequence-specific primer (2 min at 95 C, 20 s at 68 C and 10 min at 72 C) and these products were digested with 5U of HpaI (New England Biolabs) for 2h at 37 C. The fragments were purified using Qiaquick PCR columns (Qiagen), analyzed on an ABI 3130xL genetic analyzer (Applied Biosystems) with peak positions identified by using a set of X-rhodamine (ROX)-labeled MapMarker1000 molecular weight standards (BioVentures). The raw capillary electrophoresis data was processed using Attagraph software (Attagene).
In the case of `C[C@@H]1C[C@H]2[C@@H]3CCC4=CC(=O)C=C[C@]4(C)[C@@]3(F)[C@@H](O)C[C@]2(C)[C@@]1(O)C(=O)COP(=O)(O)O`, the molecule was called inactive.

Take `Cc1c(C)c2c(c(C)c1O)CCC(C)(COc1ccc(CC3SC(=O)NC3=O)cc1)O2` (stereo unspecified): the result was inactive.

For the molecule `Cc1nc(-c2ccc(C(F)(F)F)cc2)sc1C(=O)NCc1ccc(OC(C)(C)C(=O)O)cc1`, the result was inactive.

With `CN(CCOc1ccc(CC2SC(=O)NC2=O)cc1)c1ccccn1` (stereo unspecified), the result was inactive.

Consider `CC(c1cc2ccccc2s1)N(O)C(N)=O` (stereo unspecified), for which the outcome was inactive.

In the case of `CC(C)OC(=O)C(C)(C)Oc1ccc(C(=O)c2ccc(Cl)cc2)cc1`, the molecule was called inactive.

For the origin of these results see PubChem BioAssay AID2284379 (EPA ToxCast).
